The record followed here is PubChem BioAssay.

Structures are written as SMILES. Activity calls are given as the source filed them.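 How the source made its calls: active means normalized viability below 100% at a tested concentration; inactive means the rest.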

A short description of the first experiment: drug combination growth inhibition, ovarian cancer – cell-based, oncology-focused library, rucaparib conditional, profiling panel (AID 1508598). The note with it: patient-derived ovarian cancer cells, CellTiter-Glo viability, 144 h; at 0.00122 µM; OCI-C5x cells; without rucaparib; active compounds read low. On the technique in general: ATP-based viability assays read luminescence as a measure of living cells.
In the case of `N[C@@H]1CCCN(c2c(/C=C3\SC(=O)NC3=O)cccc2-c2ccccc2)C1`, the viability (usually a read-out of living cells in per cent, often relative to untreated cells) was 121% (inactive).

`C[C@@H]1C[C@H]2[C@@H]3CCC4=CC(=O)C=C[C@]4(C)[C@]3(F)[C@H](O)C[C@]2(C)[C@]1(O)C(=O)CO`: the viability was 125% (inactive).

In the case of `Cc1cc2c(C(=O)NC[C@H](C)c3ccccc3)c(O)c(O)cc2c(O)c1-c1c(C)cc2c(C(=O)NC[C@H](C)c3ccccc3)c(O)c(O)cc2c1O`, the viability is 116% (inactive).

For the compound `Nc1nc(F)nc2c1ncn2[C@H]1O[C@H](CO)[C@@H](O)[C@@H]1O`, the viability is 117% (inactive).

In the case of `COc1cccc2c1C(=O)c1c(O)c3c(c(O)c1C2=O)C[C@@](O)(C(=O)CO)C[C@H]3O[C@H]1C[C@H](N)[C@@H](O)[C@H](C)O1`, the viability is 106% (inactive).

As to `C=C1/C(=C/C=C2\CCC[C@@]3(C)[C@H]2CC[C@H]3[C@H](C)/C=C/[C@@H](C)C(C)C)C[C@H](O)C[C@@H]1O`, the viability was 100% (active).

For `CO[C@H]1C[C@H]2CC[C@@H](C)[C@@](O)(O2)C(=O)C(=O)N2CCCC[C@H]2C(=O)O[C@H]([C@H](C)C[C@@H]2CC[C@H](OP(C)(C)=O)[C@H](OC)C2)CC(=O)[C@H](C)/C=C(\C)[C@@H](O)[C@@H](OC)C(=O)[C@H](C)C[C@H](C)/C=C/C=C/C=C/1C`, the viability was 97.3% (active).

As to `C=CCNC1=C2C[C@@H](C)C[C@H](OC)[C@H](O)[C@@H](C)/C=C(\C)[C@H](OC(N)=O)[C@@H](OC)/C=C\C=C(\C)C(=O)NC(=CC1=O)C2=O`, the viability is 108% (inactive).

For the compound `CC[C@]1(O)C[C@@H]2CN(CCc3c([nH]c4ccccc34)[C@@](C(=O)OC)(c3cc4c(cc3OC)N(C=O)[C@@H]3C45CCN4CC=C[C@](CC)([C@H]45)[C@H](OC(C)=O)[C@]3(O)C(=O)OC)C2)C1` (stereo partly specified), the viability is 98.8% (active).

Regarding `COc1cccc2c1C(=O)c1c(O)c3c(c(O)c1C2=O)C[C@@](O)(C(C)=O)C[C@H]3O[C@H]1C[C@H](N)[C@H](O)[C@H](C)O1`, the viability is 101% (inactive).

Turning to `CCOc1ccc(Cc2cc([C@@H]3O[C@H](CO)[C@@H](O)[C@H](O)[C@@H]3O)ccc2Cl)cc1`, the viability is 108% (inactive).

`CC(=O)[C@]1(O)Cc2c(O)c3c(c(O)c2[C@H](O[C@H]2C[C@H](N)[C@H](O)[C@H](C)O2)C1)C(=O)c1ccccc1C3=O`: the viability was 107% (inactive).

`CCC1=CC2CN(C1)Cc1c([nH]c3ccccc13)[C@@](C(=O)OC)(c1cc3c(cc1OC)N(C)[C@H]1[C@@](O)(C(=O)OC)[C@H](OC(C)=O)[C@]4(CC)C=CCN5CC[C@@]31[C@H]54)C2` (stereo partly specified): the viability was 70.1% (active).

As to `CC(=O)O[C@H]1C(=O)[C@@]2(C)C([C@H](OC(=O)c3ccccc3)[C@]3(O)C[C@H](OC(=O)[C@H](O)[C@@H](NC(=O)c4ccccc4)c4ccccc4)C(C)=C1C3(C)C)[C@]1(OC(C)=O)CO[C@@H]1C[C@H]2O` (stereo partly specified), the viability was 121% (inactive).

As to `CO[C@H]1C[C@H]2CC[C@@H](C)[C@@](O)(O2)C(=O)C(=O)N2CCCC[C@H]2C(=O)O[C@H]([C@H](C)C[C@@H]2CC[C@H](OC(=O)C(C)(CO)CO)[C@H](OC)C2)CC(=O)[C@H](C)/C=C(\C)[C@@H](O)[C@@H](OC)C(=O)[C@H](C)C[C@H](C)/C=C/C=C/C=C/1C`, the viability was 95.7% (active).

As to `CO[C@H]1/C=C\C=C(\C)C(=O)NC2=CC(=O)C(NCCN(C)C)=C(C[C@@H](C)C[C@H](OC)[C@H](O)[C@@H](C)/C=C(\C)[C@@H]1OC(N)=O)C2=O`, the viability was 109% (inactive).

With `CC(C)(C(=O)NCC(F)(F)C(F)(F)F)C(=O)N[C@H]1C(=O)Nc2ccccc2-c2ccccc21`, the viability is 111% (inactive).

Regarding `CC1(C)O[C@@H]2C[C@H]3[C@@H]4CCC5=CC(=O)C=C[C@]5(C)[C@]4(F)[C@H](O)C[C@]3(C)[C@@]2(C(=O)CO)O1`, the viability was 123% (inactive).

Staying with this experiment, now noted: patient-derived ovarian cancer cells, CellTiter-Glo viability, 144 h; at 0.00122 µM; OCI-P5x cells; with rucaparib 20 µM; active compounds read low; 100% = cells with rucaparib alone.
As to `N[C@@H]1CCCN(c2c(/C=C3\SC(=O)NC3=O)cccc2-c2ccccc2)C1`, the viability was 98.1% (active).

Turning to `C[C@@H]1C[C@H]2[C@@H]3CCC4=CC(=O)C=C[C@]4(C)[C@]3(F)[C@H](O)C[C@]2(C)[C@]1(O)C(=O)CO`, the viability is 110% (inactive).

As to `Cc1cc2c(C(=O)NC[C@H](C)c3ccccc3)c(O)c(O)cc2c(O)c1-c1c(C)cc2c(C(=O)NC[C@H](C)c3ccccc3)c(O)c(O)cc2c1O`, the viability is 98.5% (active).

On to `Nc1nc(F)nc2c1ncn2[C@H]1O[C@H](CO)[C@@H](O)[C@@H]1O`, for which the viability was 103% (inactive).

Turning to `COc1cccc2c1C(=O)c1c(O)c3c(c(O)c1C2=O)C[C@@](O)(C(=O)CO)C[C@H]3O[C@H]1C[C@H](N)[C@@H](O)[C@H](C)O1`, the viability was 103% (inactive).

On to `C=C1/C(=C/C=C2\CCC[C@@]3(C)[C@H]2CC[C@H]3[C@H](C)/C=C/[C@@H](C)C(C)C)C[C@H](O)C[C@@H]1O`, for which the viability is 105% (inactive).

Regarding `CO[C@H]1C[C@H]2CC[C@@H](C)[C@@](O)(O2)C(=O)C(=O)N2CCCC[C@H]2C(=O)O[C@H]([C@H](C)C[C@@H]2CC[C@H](OP(C)(C)=O)[C@H](OC)C2)CC(=O)[C@H](C)/C=C(\C)[C@@H](O)[C@@H](OC)C(=O)[C@H](C)C[C@H](C)/C=C/C=C/C=C/1C`, the viability was 77.8% (active).

In the case of `C=CCNC1=C2C[C@@H](C)C[C@H](OC)[C@H](O)[C@@H](C)/C=C(\C)[C@H](OC(N)=O)[C@@H](OC)/C=C\C=C(\C)C(=O)NC(=CC1=O)C2=O`, the viability is 126% (inactive).

With `CC[C@]1(O)C[C@@H]2CN(CCc3c([nH]c4ccccc34)[C@@](C(=O)OC)(c3cc4c(cc3OC)N(C=O)[C@@H]3C45CCN4CC=C[C@](CC)([C@H]45)[C@H](OC(C)=O)[C@]3(O)C(=O)OC)C2)C1` (stereo partly specified), the viability was 102% (inactive).

For `COc1cccc2c1C(=O)c1c(O)c3c(c(O)c1C2=O)C[C@@](O)(C(C)=O)C[C@H]3O[C@H]1C[C@H](N)[C@H](O)[C@H](C)O1`, the viability was 99.8% (active).

As for `CCOc1ccc(Cc2cc([C@@H]3O[C@H](CO)[C@@H](O)[C@H](O)[C@@H]3O)ccc2Cl)cc1`, the viability was 96.6% (active).

As for `CC(=O)[C@]1(O)Cc2c(O)c3c(c(O)c2[C@H](O[C@H]2C[C@H](N)[C@H](O)[C@H](C)O2)C1)C(=O)c1ccccc1C3=O`, the viability is 107% (inactive).

Take `CCC1=CC2CN(C1)Cc1c([nH]c3ccccc13)[C@@](C(=O)OC)(c1cc3c(cc1OC)N(C)[C@H]1[C@@](O)(C(=O)OC)[C@H](OC(C)=O)[C@]4(CC)C=CCN5CC[C@@]31[C@H]54)C2` (stereo partly specified): the viability was 1.29% (active).

In the case of `CC(=O)O[C@H]1C(=O)[C@@]2(C)C([C@H](OC(=O)c3ccccc3)[C@]3(O)C[C@H](OC(=O)[C@H](O)[C@@H](NC(=O)c4ccccc4)c4ccccc4)C(C)=C1C3(C)C)[C@]1(OC(C)=O)CO[C@@H]1C[C@H]2O` (stereo partly specified), the viability was 119% (inactive).

`CO[C@H]1C[C@H]2CC[C@@H](C)[C@@](O)(O2)C(=O)C(=O)N2CCCC[C@H]2C(=O)O[C@H]([C@H](C)C[C@@H]2CC[C@H](OC(=O)C(C)(CO)CO)[C@H](OC)C2)CC(=O)[C@H](C)/C=C(\C)[C@@H](O)[C@@H](OC)C(=O)[C@H](C)C[C@H](C)/C=C/C=C/C=C/1C`: the viability was 77.3% (active).

Regarding `CO[C@H]1/C=C\C=C(\C)C(=O)NC2=CC(=O)C(NCCN(C)C)=C(C[C@@H](C)C[C@H](OC)[C@H](O)[C@@H](C)/C=C(\C)[C@@H]1OC(N)=O)C2=O`, the viability is 114% (inactive).

For the compound `CC(C)(C(=O)NCC(F)(F)C(F)(F)F)C(=O)N[C@H]1C(=O)Nc2ccccc2-c2ccccc21`, the viability was 103% (inactive).

As to `CC1(C)O[C@@H]2C[C@H]3[C@@H]4CCC5=CC(=O)C=C[C@]5(C)[C@]4(F)[C@H](O)C[C@]3(C)[C@@]2(C(=O)CO)O1`, the viability was 101% (inactive).
